Source: PubChem (National Center for Advancing Translational Sciences (NCATS))
IL-1B inflam inh: blocks inflammasome-driven IL-1 beta release; THP-1 LPS/ATP IL-1B secretion, AlphaLISA, 16 h; hits give low values; activity change, % at 57.5 µM; 360,000 compounds, 4.7% hits; AID 743279; in the data active = activity change below about -50%; inconclusive = mostly about -30% to -49%; also: % is scaled to controls: 0 for no effect and ±100 for the full control effect
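Secreted IL-1B measured by AlphaLISA bead assay after 16 h compound exposure of THP-1 cells; compounds (final up to 57.5 uM) added 1 h before LPS (250 ng/mL) and ATP (1.25 mM) stimulation; lower signal means less secretion.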
TDP1 cell noCPT: qHTS for Inhibitors of human tyrosyl-DNA phosphodiesterase 1 (TDP1): qHTS in cells in absence of CPT; Potency, µM (top dose mostly 46.2 µM), inactives show top-dose activity change, negative = growth inhibition, hits mostly inhibitors; DT40 Tdp1-/- hTDP1 cells, no CPT, ATP luminescence, 48 h; 420,000 compounds, 15% hits; AID 686978, 2013; also: potency is read from the fitted curve at half-maximal effect; % is scaled to controls: 0 for no effect and ±100 for the full control effect; nearly all actives have a fitted effect of over 55% in size
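Luminescent ATP content (CellTiter-Glo) served as the growth readout. Knockout chicken DT40 cells expressing human TDP1 were exposed to compounds without camptothecin for a minimum 48 hr at 37 °C.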
TGFb inhibitor: TGF-b pathway inhibition | HepG2 CAGA-GFP TGF-b/SMAD3 reporter, GFP fluorescence, 18 h; TGF-beta stimulated, 500 pg/mL final | Potency, µM (top dose mostly 46.1 µM), without a hit: top-dose activity, negative = inhibition, actives largely listed as inhibitors | 410,000 compounds, 1.2% hits; also: potency is read from the fitted curve at half-maximal effect; % is scaled to controls: 0 for no effect and ±100 for the full control effect; nearly all actives have a fitted effect of over 65% in size
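Per well, imaged GFP fluorescence of HEPG2 CAGA-GFP cells gives the signal; cells get compound, then TGF-beta (500 pg/mL final), 18 h at 37 degrees C; %Activity versus -TGF-beta and +DMSO controls.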
DT40 TDP1 CPT: growth inhibition of DT40 Tdp1-/-;hTDP1 cells with camptothecin (screen for TDP1 inhibitors); chicken DT40 Tdp1-/-;hTDP1 cells + 20 nM CPT, ATP luminescence, 48 h; Potency, µM (series often up to 46.2 µM), for inactives: at the highest dose activity change, negative = growth inhibition, actives largely listed as inhibitors; 420,000 compounds, 12% hits; also: potency is read from the fitted curve at half-maximal effect; % is scaled to controls: 0 for no effect and ±100 for the full control effect; nearly all actives have a fitted effect of over 55% in size
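Chicken DT40 Tdp1-/- cells complemented with human TDP1, 400 cells/well, exposed to compounds plus 20 nM camptothecin for at least 48 h at 37 C; viability read as ATP content by CellTiter-Glo luminescence.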
HepG2 tox: HepG2 cytotoxicity, counter-screen for TGF-b inhibitors; 410,000 compounds, 0.76% hits; HepG2 CAGA-GFP viability, ATP luminescence, 18 h; Potency, µM (series often up to 46.1 µM), inactives show top-dose activity change, negative = cytotoxicity, most hits filed as cytotoxic; AID 588856; also: potency is read from the fitted curve at half-maximal effect
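HepG2 CAGA-GFP cells (1000/well, DMEM with 1% FBS) received compound, then TGF-beta at 500 pg/mL final, and were incubated 18 hours at 37 degrees C. Viability was read by CellTiter-Glo luminescence. Media-only wells were set as complete cell-killing and DMSO as no toxicity.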
TDP1 block: inhibitors of human tyrosyl-DNA phosphodiesterase TDP1; Potency, µM (titrated, usually from 130 µM), for the others: at the highest dose activity change, negative = inhibition, actives largely listed as inhibitors; recombinant TDP1, AlphaScreen DNA substrate cleavage; 350,000 compounds, 0.28% hits; also: potency is read from the fitted curve at half-maximal effect; % is scaled to controls: 0 for no effect and ±100 for the full control effect; nearly all actives have a fitted effect of over 40% in size
Target sequence (Q9NUW8 whole entry, looked up): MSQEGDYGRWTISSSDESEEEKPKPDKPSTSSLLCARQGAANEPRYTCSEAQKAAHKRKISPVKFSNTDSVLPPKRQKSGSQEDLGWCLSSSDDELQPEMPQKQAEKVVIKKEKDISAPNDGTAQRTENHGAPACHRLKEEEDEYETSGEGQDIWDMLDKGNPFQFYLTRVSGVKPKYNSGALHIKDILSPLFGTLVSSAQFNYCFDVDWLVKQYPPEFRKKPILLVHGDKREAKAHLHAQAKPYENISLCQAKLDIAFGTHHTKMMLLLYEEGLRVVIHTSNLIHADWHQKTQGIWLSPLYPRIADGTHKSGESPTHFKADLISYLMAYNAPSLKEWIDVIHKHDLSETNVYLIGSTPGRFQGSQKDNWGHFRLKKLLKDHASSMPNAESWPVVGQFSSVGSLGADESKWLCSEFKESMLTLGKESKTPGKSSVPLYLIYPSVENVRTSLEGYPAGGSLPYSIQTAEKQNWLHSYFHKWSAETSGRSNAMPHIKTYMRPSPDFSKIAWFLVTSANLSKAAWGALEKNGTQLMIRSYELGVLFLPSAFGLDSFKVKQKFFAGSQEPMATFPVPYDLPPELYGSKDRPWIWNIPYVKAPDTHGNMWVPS
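Enzyme-compound mixtures sat 15 min at room temperature, followed by a 5 min reaction with 15 nM final substrate and 10 min with AlphaScreen beads. Recombinant human Tdp1 was used at 1 nM final.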
* = called active by the depositor; ! = not active in a repeat; [ ] = another dose, or the depositor's remark. Shown are actives, neighbours in structure and some others; about 18% of the full set was active somewhere. Unless noted, calls follow the shape of the dose curve; as a rule, active = well fitted curve in the direction sought with a large enough effect; inconclusive = small, poorly fitted or top-dose-only effect, or another doubt; inactive = no such curve, though single readings can be large; an effect the other way counts as inactive or inconclusive.

COc1ccc(CC(=O)Nc2cc(C)ccc2O)cc1OC was read as IL-1B inflam inh 0, TDP1 cell noCPT -25%, TGFb inhibitor -3%, DT40 TDP1 CPT -10%, HepG2 tox -11% and TDP1 block 4%.
Screening Cc1ccccc1NC(=O)NCCc1c[nH]c2ccccc12 returned IL-1B inflam inh -12, TDP1 cell noCPT inconclusive, TGFb inhibitor 0%, DT40 TDP1 CPT -1%, HepG2 tox -7% and TDP1 block 8%.
`CCN(CC)S(=O)(=O)c1ccc(N2CCCC2)c(NC(=O)Cc2ccc(OC)cc2)c1` gave IL-1B inflam inh -1, TDP1 cell noCPT 21µM*, TGFb inhibitor 0%, DT40 TDP1 CPT inconclusive, HepG2 tox -6% and TDP1 block 6%.
Screening Cc1cccc(C)c1NC(=O)CNC(=O)Cc1c[nH]c2ccccc12 returned IL-1B inflam inh 7, TDP1 cell noCPT -10%, TGFb inhibitor inconclusive, DT40 TDP1 CPT -4% and HepG2 tox -5%.
Screening O=S(=O)(c1ccc(F)c(F)c1)N1CCN(c2ccccn2)CC1 returned IL-1B inflam inh -5, TDP1 cell noCPT -18%, TGFb inhibitor 0%, DT40 TDP1 CPT -2%, HepG2 tox 1% and TDP1 block 4%.
`O=C(Nc1ccc(-c2cn3ccsc3n2)cc1)C1CCCC1` gave IL-1B inflam inh 1, TDP1 cell noCPT 16µM*, TGFb inhibitor 0%, DT40 TDP1 CPT 15µM*, HepG2 tox -60% and TDP1 block -2%.
Cc1ccc(NC(=O)N2CCCC2C(=O)NCC2CCCO2)cc1 (centres undefined) was read as IL-1B inflam inh 17, TDP1 cell noCPT 18%, TGFb inhibitor -1%, DT40 TDP1 CPT 7%, HepG2 tox -1% and TDP1 block 1%.
For COc1ccc(-c2ccnc3c2c(=O)n(C)c(=O)n3C)cc1OC the results were TDP1 cell noCPT -3%, TGFb inhibitor 8%, DT40 TDP1 CPT inconclusive, HepG2 tox -17% and TDP1 block -2%.
Screening Cc1cccc(CN2CCc3c([nH]c4ccccc34)C2)c1 returned IL-1B inflam inh inconclusive, TDP1 cell noCPT 18µM*, TGFb inhibitor -28%, DT40 TDP1 CPT 21µM* and HepG2 tox -24%.
`COc1cc(OC)c(NC(=O)N2CCN3CCCCC3C2)cc1Cl` (centres undefined) gave TDP1 cell noCPT -2%, TGFb inhibitor 6%, DT40 TDP1 CPT 9%, HepG2 tox 12% and TDP1 block 11%.
`COc1cccc(C(=O)CC(=O)C(=O)Nc2cc(Cl)c(OC)cc2OC)c1` gave IL-1B inflam inh 9, TDP1 cell noCPT inconclusive, TGFb inhibitor -8%, DT40 TDP1 CPT inconclusive, HepG2 tox 0% and TDP1 block 9%.
Screening CCCCN(C(=O)c1cccc(-n2cccc2)c1)c1c(N)n(CCCC)c(=O)[nH]c1=O returned IL-1B inflam inh 0, TDP1 cell noCPT -20%, TGFb inhibitor -11%, DT40 TDP1 CPT -18%, HepG2 tox -3% and TDP1 block -11%[0.505 µM].
`O=C(Nc1ccccc1N1CCOCC1)c1ccc(N2CCOCC2)c([N+](=O)[O-])c1` gave IL-1B inflam inh -18, TDP1 cell noCPT inconclusive, TGFb inhibitor 9%, DT40 TDP1 CPT inconclusive, HepG2 tox 7% and TDP1 block 3%.
COc1cc(-c2noc(C)c2-c2ccc3[nH]ccc3c2)cc(OC)c1OC was read as IL-1B inflam inh 57, TDP1 cell noCPT 1.8µM*, TGFb inhibitor -12%, DT40 TDP1 CPT 1.5µM* and HepG2 tox -7%.
`Cc1noc(-c2ccc(C(F)(F)F)cc2)c1NC(=O)Nc1ccc(Cl)cc1` gave IL-1B inflam inh -53*, TDP1 cell noCPT 3.7µM*, TGFb inhibitor -27%, DT40 TDP1 CPT 4.6µM*, HepG2 tox -18% and TDP1 block 3%.
CSc1ccc(NC(=O)NCc2ccccc2)cc1 was read as IL-1B inflam inh -14, TDP1 cell noCPT -15%, TGFb inhibitor 2%, DT40 TDP1 CPT 5%, HepG2 tox -35% and TDP1 block 0%.
For CC(C#N)Sc1ncnc2sc(-c3ccccc3)cc12 (centres undefined) the results were IL-1B inflam inh -7, TDP1 cell noCPT -25%, TGFb inhibitor -25%, DT40 TDP1 CPT 19%, HepG2 tox -14% and TDP1 block 2%.
For O=C(NCCCc1nc2ccccc2n1Cc1ccc(Cl)cc1)C1CCCCC1 the results were TDP1 cell noCPT 21µM*, TGFb inhibitor 10µM*, DT40 TDP1 CPT 16µM*, HepG2 tox -30% and TDP1 block -3%.
`COc1ccc(N2CCN(c3ccc(C(=O)O)cc3[N+](=O)[O-])CC2)cc1` gave IL-1B inflam inh -3, TDP1 cell noCPT 8%, TGFb inhibitor 9%, DT40 TDP1 CPT 20% and HepG2 tox 0%.
Cc1cc(C)n(-c2cc(C(C)(C)C)nc3c(-c4ccc(Cl)cc4)cnn23)n1 was read as IL-1B inflam inh -2, TDP1 cell noCPT inconclusive, TGFb inhibitor 14%, DT40 TDP1 CPT 11µM*, HepG2 tox -33% and TDP1 block -5%.
`COc1ccc(CNCC(O)(c2ccccc2)c2ccc(Cl)cc2)cc1` (centres undefined) gave IL-1B inflam inh 0, TDP1 cell noCPT 21µM*, TGFb inhibitor inconclusive, DT40 TDP1 CPT inconclusive, HepG2 tox 16µM* and TDP1 block 4%.
Screening CC(C)CN1CCC2(CC1)CCN(C(=O)c1csnn1)CC2 returned TDP1 cell noCPT inconclusive and DT40 TDP1 CPT -1%.
Screening COc1cccc(CNC(=O)CNS(=O)(=O)c2ccc(Br)s2)c1 returned IL-1B inflam inh -53*, TDP1 cell noCPT -3%, TGFb inhibitor 4%, DT40 TDP1 CPT 1%, HepG2 tox -3% and TDP1 block 9%.
